# PNC assembly inh = blocks assembly of the perinucleolar compartment | AID 2417 | activity change (PNC), negative = inhibition, % at 10 µM | PC3M PTB-GFP, PNC prevalence imaging, 16 h; active compounds read low | 140,000 compounds, 3.1% hits;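 active means readout at or below -70, meaning at least 70% loss of cells showing the perinucleolar compartment, a nuclear body marking cancer cells; inconclusive means readout between -30 and a set limit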
#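 Read-out is percentage of cells bearing a perinucleolar compartment, from automated 20x imaging of fixed, Hoechst-stained PC3M PTB-GFP cells. Cells were seeded 4 h, then exposed 16 h to compound (23 nl of library stock) in duplicate plates.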
# IMPase Li inh = cell-permeable IMPase inhibitors with lithium potentiation; CHO-M1 cells, IP1 TR-FRET (IP-One), carbachol + lithium; Potency, µM (highest dose often 59.4 µM), actives largely listed as inhibitors; 210,000 compounds, 0.35% hits; AID 1457; active means well fitted curve in the direction sought with a large enough effect; inconclusive means small, poorly fitted or top-dose-only effect, or another doubt; inactive means no such curve, though single readings can be large; an effect the other way counts as inactive or inconclusive;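 further: IP1 builds up when IMPase is blocked and the TR-FRET signal falls; nearly all actives have a fitted effect of over 50% in size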
#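 Steps: plate 2000 CHO-M1 cells per well and culture 16–30 h; add compound and lithium; incubate 30 min, 37C; add d2-IP1 tracer and Eu cryptate anti-IP1 antibody in lysis buffer; read after 10 min at room temperature.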
# ALDH1A1 block = blocks purified human ALDH1A1 activity | P00352 | Purified ALDH1A1, NADH fluorescence, propionaldehyde substrate | Potency, µM (titrated, usually from 75.3 µM), hits mostly inhibitors | 220,000 compounds, 7.3% hits | AID 1030
# IMPase cell inh = IMPase inhibition in cells | P97697 | CHO-M1 cells, IP1 accumulation, HTRF TR-FRET ratio | inhibition (IP1 accumulation), % at 46.1 µM | 120,000 tested, under 10 active | AID 901; active means well fitted curve in the direction sought with a large enough effect in the signal ratio, not every such curve was filed as active; inconclusive means small, poorly fitted or top-dose-only effect, or a change in a side signal; inactive means no such curve, though single readings can be large or run the other way; the % refers to the signal ratio;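 further: cells stimulated with carbachol in lithium chloride buffer; higher means more IMPase inhibition seen as more IP1 and lower FRET ratio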
#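 CHO-M1 cells (CHO stably expressing M1 receptor), compound up to 46 uM final, stimulated with carbachol (50 uM as added) in buffer with 50mM LiCl, pH 7.4, 30 min at 37C. Cytosolic IP1 read by TR-FRET; AC50 from Hill fits.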
# ALOX12 inhib = blocks human 12-lipoxygenase activity; Potency, µM (top dose mostly 57.1 µM), most hits filed as inhibitors; P18054; purified 12-hLO, xylenol orange hydroperoxide absorbance; 150,000 compounds, 0.12% hits; active means well fitted curve in the direction sought with a large enough effect; inconclusive means small, poorly fitted or top-dose-only effect, or another doubt; inactive means no such curve, though single readings can be large; an effect the other way counts as inactive or inconclusive; further: nearly all actives have a fitted effect of over 55% in size
#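 150 nM 12hLO, 25 mM Hepes pH 7.0 + 0.01% Triton X-100; cpd preinc 15 min RT; 40 uM arachidonic acid, 30 min RT; Fe-XO 30 min; A573/A405 ratio as read-out.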
# HPGD inh = inhibitors of human 15-hydroxyprostaglandin dehydrogenase (HPGD); 150,000 compounds, 4.3% hits; purified HPGD, NADH fluorescence kinetic, PGE2 substrate; Potency, µM, most hits filed as inhibitors; AID 894; P15428
#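 20 nM HPGD preincubated 15 min at room temperature with compound in 50 mM Tris-HCl pH 8, 0.01% Tween 20. Started with 1 mM NAD+ and 30 uM prostaglandin E2; NADH fluorescence (360/450 nm) read 5 times over 30-s intervals, last minus first.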
# Hits are given with their value; i = inactive; ? = inconclusive; nt = no result given; [ ] = another dose, or the depositor's remark. This is a sample that favours compounds with a hit; in the whole collection about 11% have one here. Unless noted, the call rests on the fitted dose curve; in most records, active means well fitted inhibition curve with a large enough effect (not every such curve was filed as active); inconclusive means small, poorly fitted or top-dose-only effect, or another doubt; inactive means no such curve, though single readings can be large or run the other way.
SMILES,PNC assembly inh,IMPase Li inh,ALDH1A1 block,IMPase cell inh,ALOX12 inhib,HPGD inh
Cc1ccc(NC(=O)CSC2=NN3CCCC(=O)N=C3S2)c(C)c1,nt,i,?,nt,nt,nt
N#Cc1ccc(N=c2ssnc2Cl)cc1,?,i,1.58µM,i,i,2µM
Cn1c(=O)c(C(=O)COC(=O)c2cc(C(F)(F)F)nc3c(C(F)(F)F)cccc23)c(N)n(Cc2ccccc2)c1=O,nt,i,i,nt,i,i
COc1ncc2nc(-c3cn(C)c4ccccc34)c(=O)n(CCc3ccccc3)c2n1,nt,i,i,nt,nt,nt
CCN1CCN(CCCOc2ccc(Cl)cc2Br)CC1,nt,i,13µM,nt,nt,nt
Cc1cccc(C)c1NC(=O)C[N+](C)(C)C,nt,i,i,i,i,i
COc1ccc(C(c2nnnn2Cc2ccccc2)N2CCN(c3nc4ccccc4s3)CC2)cc1OC (stereo unspecified),i,i,i,i,i,i
CCn1ccnc1CN(C)Cc1cn(-c2cc(C)ccc2C)nc1-c1ccccc1,nt,?,28.2µM,nt,nt,nt
CC(C)(C)C(=O)Nc1ccccc1C(=O)Nc1ccccn1,-100.0,i,i,i,i,i
N#CC1=C(N)N2C(=C(C#N)C1c1ccccc1)Sc1ccccc12 (stereo unspecified),i,i,?,i,i,i
CC(N)(C(=O)O)c1ccc(P(=O)(O)O)cc1 (stereo unspecified),nt,i,i,nt,nt,nt
CN1CCN(S(=O)(=O)c2ccc(NC(=O)COc3ccccc3Cl)cc2)CC1,nt,i,3.16µM,nt,nt,nt
COC(=O)c1ccc(OC(=O)C2CC(=O)N(c3cccc(C)c3)C2)cc1 (stereo unspecified),i,i,18µM,i,i,?
c1ccc(OCc2nc3c4c(ncn3n2)-c2ccccc2CC42CCCC2)cc1,-125,i,?,nt,i,i
CCOc1ccc(-n2c(C)cc(/C=C3/C(=N)N4C(=NC3=O)SN=C4S(C)(=O)=O)c2C)cc1,nt,i,18µM,nt,nt,nt
COc1ccc(N2CCN(C(=O)CSc3nnc4n3C(C)(C)Cc3ccccc3-4)CC2)cc1,-80,i,22µM,i,i,i
O=C1c2ccccc2C(=O)N1Cc1nn2c(-c3ccc(Cl)cc3)nnc2s1,?,11µM,14µM,?,i,i
COC(=O)C1=C(C)N(Cc2ccccc2)[C@]23O[C@](C(=O)OC)(C(=O)N2C1c1ccccc1)C(C(=O)OC)C3C(=O)OC (stereo partly specified),nt,nt,i[13.5 µM],nt,nt,nt

# High-throughput results: PubChem BioAssay, National Center for Advancing Translational Sciences (NCATS)
